Hits are enriched below; roughly 2.2% of the tested compounds scored in any of these assays.
IDH1 R132H inh: qHTS for Inhibitors of mutant isocitrate dehydrogenase 1 (IDH1): qHTS; IDH1-R132H enzyme, NADPH consumption, diaphorase/resazurin fluorescence; Isocitrate dehydrogenase [NADP] cytoplasmic (Homo sapiens), O75874; 0.093% of 390,000 active; AID 602179, 2012; Potency, µM (series often up to 76.6 µM), for inactives: top-dose activity change, negative = inhibition, hits mostly inhibitors; also: potency is read from the fitted curve at half-maximal effect; % is scaled to controls: 0 for no effect and ±100 for the full control effect; nearly all actives have a fitted effect of over 65% in size
Target sequence (O75874 whole entry R132H, stated change not applied): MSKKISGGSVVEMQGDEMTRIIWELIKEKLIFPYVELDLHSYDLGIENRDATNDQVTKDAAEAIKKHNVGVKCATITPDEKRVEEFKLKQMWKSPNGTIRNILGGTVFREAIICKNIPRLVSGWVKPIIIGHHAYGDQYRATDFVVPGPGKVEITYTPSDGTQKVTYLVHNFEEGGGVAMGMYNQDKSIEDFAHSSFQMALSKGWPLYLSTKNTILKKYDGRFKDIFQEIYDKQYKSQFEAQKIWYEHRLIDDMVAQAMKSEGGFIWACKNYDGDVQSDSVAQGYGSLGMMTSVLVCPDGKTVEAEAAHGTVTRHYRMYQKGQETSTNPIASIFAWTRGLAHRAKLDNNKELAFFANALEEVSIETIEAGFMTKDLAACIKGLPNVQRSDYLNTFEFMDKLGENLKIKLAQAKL
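IDH1-R132H (0.5 ug/mL dispensed) in pH 7.5 Tris buffer was preincubated 30 min with compound, then given a substrate mix of 0.016 mM NADPH and 2 mM alpha-KG for 80 min at room temperature; remaining NADPH was read by diaphorase/resazurin fluorescence.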
TGFb inhibitor: qHTS for Inhibitors of TGF-b. Potency, µM (titrated, usually from 46.1 µM), for inactives: at the highest dose activity, negative = inhibition, actives largely listed as inhibitors. HepG2 CAGA-GFP TGF-b/SMAD3 reporter, GFP fluorescence, 18 h; TGF-beta stimulated, 500 pg/mL final. 1.2% of 410,000 active; also: potency is read from the fitted curve at half-maximal effect; % is scaled to controls: 0 for no effect and ±100 for the full control effect; nearly all actives have a fitted effect of over 65% in size
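HEPG2 CAGA-GFP reporter cells (1000/well, DMEM with 1% FBS) received compounds, then recombinant TGF-beta at 500 pg/mL final for 18 hours at 37 degrees C. Per-cell GFP summed per well was normalised to unstimulated and stimulated DMSO controls before curve fitting.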
ATXN viability: Viability Counterscreen for Primary qHTS for Inhibitors of ATXN expression. S2 cells (HEK-293 line with an ATXN2-luciferase reporter) viability, CellTiter-Fluor protease fluorescence, 24 h. Potency, µM (highest dose often 56.7 µM), usual class: cytotoxic. 0.49% of 400,000 active; also: potency is read from the fitted curve at half-maximal effect; nearly all actives have a fitted effect of over 40% in size
HepG2 tox: qHTS for Inhibitors of TGF-b: Cytotox Counterscreen; HepG2 CAGA-GFP viability, ATP luminescence, 18 h; Potency, µM (highest dose often 46.1 µM), for inactives: top-dose activity change, negative = cytotoxicity, usual class: cytotoxic; 0.76% of 410,000 active; also: potency is read from the fitted curve at half-maximal effect
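CellTiter-Glo luminescence gave cytotoxicity after 18 hours at 37 degrees C. The cells were HepG2 CAGA-GFP in 1% FBS DMEM, stimulated with 500 pg/mL TGF-beta after compound addition. %Activity was normalised to no-cell wells (complete cell-killing) and DMSO (no toxicity), and curves were fitted and classified.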
ATXN2 expr inh: Primary qHTS for Inhibitors of ATXN expression | 0.72% of 360,000 active | AID 1745845, 2022 | Potency, µM (doses to about 57 µM), without a hit: top-dose activity change, negative = inhibition, actives largely listed as inhibitors | HEK-293 ATXN2-luciferase reporter, luminescence, 24 h; also: potency is read from the fitted curve at half-maximal effect; % is scaled to controls: 0 for no effect and ±100 for the full control effect; nearly all actives have a fitted effect of over 55% in size
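qHTS (up to 57 uM final) was run with 24 h compound exposure of reporter cells at 37 °C. Each well was multiplexed: SteadyGlo luminescence measured ATXN2-luciferase expression after a fluorogenic Gly-Phe-AFC viability readout (25 uM final).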
LDHA inh: qHTS assay for inhibitors of human lactate dehydrogenase; L-lactate dehydrogenase A chain (Homo sapiens), P00338; purified LDHA, NADH/diaphorase-resazurin fluorescence; hits give low values; activity change, % (values are at about 110 or 230 µM); 0.15% of 480,000 active; AID 1347041, 2019; in the data active = activity change below about -30%; inconclusive = mostly about -25% to -30%;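 also: plate controls were DMSO wells for no effect and wells without enzyme for full effect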
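Human LDH5 at 2 nM final in Tris HCl pH 7.4 with 0.06 mM NADH and 0.2 mM pyruvate, reacted 5 minutes at room temperature. Remaining NADH coupled via diaphorase/resazurin; resorufin fluorescence read at 0 and 20 minutes, normalized to enzyme-free and DMSO wells.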
Starred values were filed as active, the others as inactive; ! = a repeat was not active. Unless noted, calls follow the shape of the dose curve; as a rule, active = well fitted curve in the direction sought with a large enough effect; inconclusive = small, poorly fitted or top-dose-only effect, or another doubt; inactive = no such curve, though single readings can be large; an effect the other way counts as inactive or inconclusive.

Cc1ccc(-c2c3c(=O)n(C)c(=O)n(C)c3c3n2-c2ccccc2NC3c2ccc(C)cc2O)cc1 (configuration not stated) was read as IDH1 R132H inh 2%, TGFb inhibitor 6.3µM*, ATXN viability inconclusive, HepG2 tox -97%, ATXN2 expr inh inconclusive and LDHA inh 7.
For C=CCOc1ccc(C[C@H](N)C(=O)NC[C@H]2O[C@@H](n3cnc4c(N)ncnc43)[C@H](O)[C@@H]2O)cc1 the results were IDH1 R132H inh 0%, TGFb inhibitor -13%, ATXN viability inactive, HepG2 tox 1%, ATXN2 expr inh -5% and LDHA inh -2.
CCC(=O)N1N=C(c2ccc(C)o2)CC1c1ccc(N(C)C)cc1 (configuration not stated) was read as IDH1 R132H inh -10%, TGFb inhibitor -2%, ATXN viability inactive, HepG2 tox 7.1µM*, ATXN2 expr inh -2% and LDHA inh 4.
`CC(C)C[C@H](NC(=O)c1nc[nH]c1C(=O)NC1CCN(C(=O)OC(C)(C)C)CC1)C(=O)OC(C)(C)C` gave IDH1 R132H inh 14%, TGFb inhibitor inconclusive, ATXN viability inconclusive, HepG2 tox -77%, ATXN2 expr inh inconclusive and LDHA inh 6.
`COc1ccc(C2c3ccc4ccccc4c3Oc3ncn(CCCN(C)C)c(=N)c32)cc1` (configuration not stated) gave IDH1 R132H inh -2%, TGFb inhibitor inconclusive, ATXN viability inconclusive, HepG2 tox -169%, ATXN2 expr inh inconclusive and LDHA inh 0.
`CCC/C=C/c1ccc(CN2C(C)C(=O)N(Cc3cn(Cc4ccco4)nn3)CCS2(=O)=O)cc1` (configuration not stated) gave IDH1 R132H inh 10%, TGFb inhibitor 22µM*, ATXN viability inconclusive, HepG2 tox -33%, ATXN2 expr inh -29% and LDHA inh 2.
CCOc1cc2c(c3c1C(c1ccccc1)N(S(=O)(=O)c1ccc(C)cc1)C3)C(=O)C=CC2=O (configuration not stated) was read as TGFb inhibitor inconclusive, ATXN viability 6.3µM*, HepG2 tox 8.9µM*, ATXN2 expr inh inconclusive and LDHA inh 8.
CCC(=C(c1ccc(OC)cc1)c1ccc(OC)cc1)c1cn(CC(O)CN2CCN(C)CC2)c2ccccc12 (configuration not stated) was read as IDH1 R132H inh 7%, TGFb inhibitor inconclusive, HepG2 tox 13µM*, ATXN2 expr inh inconclusive and LDHA inh -1.
`Cc1cc(C(=O)Nn2c(C3CCCCC3)nc3ccccc3c2=O)ccc1[N+](=O)[O-]` gave IDH1 R132H inh -11%, TGFb inhibitor 20µM*, ATXN viability inconclusive, HepG2 tox -54% and LDHA inh -3.
For CCOC(=O)C1CCN(c2c(C(=O)c3ccc(OCC)cc3)cnc3ccc(OC)cc23)CC1 the results were IDH1 R132H inh 0%, TGFb inhibitor 8.9µM*, ATXN viability inconclusive, HepG2 tox -32%, ATXN2 expr inh inconclusive and LDHA inh -5.
Screening CN(C(=O)CSc1nnn(C)n1)c1ccccc1 returned IDH1 R132H inh -12%, TGFb inhibitor -6%, ATXN viability inactive, HepG2 tox -8%, ATXN2 expr inh 3% and LDHA inh -5.
Screening CSc1cccc(Nc2cc(C(=O)NCCc3ccc(Cl)cc3)c3ccccc3n2)c1 returned IDH1 R132H inh -7%, TGFb inhibitor 10µM*, ATXN viability inactive, HepG2 tox -33%, ATXN2 expr inh inconclusive and LDHA inh 1.
`Nn1c(-c2ccc(F)cc2)nc2ccccc2c1=O` gave IDH1 R132H inh 0%, TGFb inhibitor -4%, ATXN viability inactive, HepG2 tox 0%, ATXN2 expr inh 5% and LDHA inh 0.
`Cc1ccccc1CS(=O)(=O)c1ncc(Cl)c(C(=O)Nc2nnc(C(C)C)s2)n1` gave IDH1 R132H inh -1%, TGFb inhibitor inconclusive, HepG2 tox -88% and LDHA inh 2.
Screening CCOC(=O)C1=C[C@]2(CC)CCCN3CCc4c(n1c1ccccc41)[C@@H]32 returned IDH1 R132H inh -10%, TGFb inhibitor 3%, ATXN viability inconclusive, HepG2 tox -6%, ATXN2 expr inh 31µM*! and LDHA inh -4.
COCc1ccc(O)c2ncccc12 was read as IDH1 R132H inh 7%, TGFb inhibitor 1.6µM*, ATXN viability inconclusive, HepG2 tox -77%, ATXN2 expr inh inconclusive and LDHA inh 6.
Screening CC(C)(C)c1cc[n+](C2=C([O-])c3ccccc3C(=O)/C2=N\S(=O)(=O)c2cccs2)cc1 returned IDH1 R132H inh 10%, TGFb inhibitor 2.8µM*, ATXN viability inconclusive, HepG2 tox 4.5µM*, ATXN2 expr inh 11µM* and LDHA inh 28.
Screening O=C(NC(=S)Nc1ccccc1N1CCCC1)c1ccc(-c2cccc([N+](=O)[O-])c2)o1 returned IDH1 R132H inh 10%, TGFb inhibitor -5%, ATXN viability inactive, HepG2 tox -13%, ATXN2 expr inh -10% and LDHA inh -3.
Screening COc1cc(CNCCO)cc(Br)c1OCc1ccccc1Cl returned IDH1 R132H inh 2%, TGFb inhibitor inconclusive, ATXN viability inactive, HepG2 tox -127%, ATXN2 expr inh -17% and LDHA inh 3.
Screening CCCn1nc(C(=O)OCC(=O)Nc2ccc(C(N)=O)cc2)c2ccccc2c1=O returned IDH1 R132H inh 8%, TGFb inhibitor 2%, ATXN viability inactive, HepG2 tox -1%, ATXN2 expr inh 6% and LDHA inh -2.
`Cc1ccc(N(C(=O)CCC(=O)Nc2cc(C)on2)C(C(=O)NC2CCCC2)c2cccs2)cc1` (configuration not stated) gave IDH1 R132H inh -17%, TGFb inhibitor 1%, ATXN viability inconclusive, HepG2 tox -2%, ATXN2 expr inh -7% and LDHA inh -5.
COc1ccc(-c2n[nH]c3c2C(c2ccc(O)cc2)N(c2ccc(Br)cc2)C3=O)cc1 (configuration not stated) was read as IDH1 R132H inh -1%, TGFb inhibitor inconclusive, HepG2 tox -28% and LDHA inh -1.
Screening O=C(CCC(=O)N1CCSc2ccccc21)NCc1cccc(Br)c1 returned IDH1 R132H inh 0%, TGFb inhibitor -19%, ATXN viability inactive, HepG2 tox -14%, ATXN2 expr inh -15% and LDHA inh -5.
Screening O=S(=O)(Nc1cccc2cccnc12)c1ccc2ccccc2c1 returned TGFb inhibitor inconclusive, HepG2 tox -24% and LDHA inh 1.
`COc1ccc(N=Nc2ccc(O)c3ncccc23)cc1` gave IDH1 R132H inh 5%, TGFb inhibitor inconclusive, ATXN viability inconclusive, HepG2 tox -4% and LDHA inh 4.
`c1ccc(CCNc2cnccn2)cc1` gave IDH1 R132H inh -4%, TGFb inhibitor -12%, ATXN viability inactive, HepG2 tox -26%, ATXN2 expr inh 6% and LDHA inh -7.

Assay outcomes deposited in PubChem BioAssay by National Center for Advancing Translational Sciences (NCATS).
